In PubChem BioAssay (NCI):
About 79,000 compounds went through this panel and 15% of them were active in at least one assay; those are over-represented in the sample as a whole. Values without a mark were called inactive. Activity calls are given as the source filed them. Cut-off read from the data, not from the text of the source: active = growth inhibition above about 70%; inactive = the rest.

How the values were obtained:
[1] = NCI Yeast Anticancer Drug Screen. Data for the rad50 strain (AID 155);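 note: 0% = growth of vehicle-only cultures of the same strain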; details: S. cerevisiae rad50 strain growth inhibition; at 50.0 µM; active compounds read high
In short: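 Cells are treated with compound, grown, and their growth is then scored against vehicle-only cultures of the same repair-deficient yeast strain.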

[2] = NCI Yeast Anticancer Drug Screen. Data for the mec2-1 strain (AID 157); details: S. cerevisiae mec2-1 strain, at 50.0 µM, active compounds read high
In short: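 Vehicle-treated cultures served as reference for growth inhibition of compound-exposed mec2-1 yeast.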

[3] = NCI Yeast Anticancer Drug Screen. Data for the sgs1 mgt1 strain (AID 161);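 note: 0% = growth of cultures given vehicle only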; details: S. cerevisiae sgs1 mgt1 strain, at 50.0 µM, active compounds read high
In short: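 Genetically altered yeast, compound exposure, growth inhibition relative to vehicle.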

[4] = NCI Yeast Anticancer Drug Screen. Data for the cln2 rad14 strain (AID 165);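 note: 0% = growth equal to vehicle treated cultures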; details: S. cerevisiae cln2 rad14 strain, at 50.0 µM, active compounds read high
In short: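 Each compound was tested on cln2 rad14 yeast. Inhibition of growth was calculated against vehicle-exposed controls.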

[5] = NCI Yeast Anticancer Drug Screen. Data for the bub3 strain (AID 167); details: S. cerevisiae bub3 mutant strain, at 50.0 µM, active compounds read high
In short: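 Part of a panel of yeast mutants defective in DNA damage repair or cell cycle regulation. Each strain is grown with compound, and inhibition is calculated relative to solvent-treated cultures.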

[6] = NCI Yeast Anticancer Drug Screen. Data for the mlh1 rad18 strain (AID 175); details: S. cerevisiae mlh1 rad18 strain growth inhibition; at 50.0 µM; active compounds read high
In short: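 Vehicle-treated cultures served as the reference for growth inhibition in a yeast strain carrying DNA damage repair alterations exposed to each compound.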

| Compound | growth inhibition [1] | growth inhibition [2] | growth inhibition [3] | growth inhibition [4] | growth inhibition [5] | growth inhibition [6] |
| --- | --- | --- | --- | --- | --- | --- |
| Cc1nc2cccc(F)c2c(=O)n1-c1nnc(C(F)(F)F)s1 | 16.9% | 8.8% | 16.5% | 10.8% | -6.4% | 15.5% |
| COP(=O)(Oc1ccccc1)Oc1ccccc1 | 17.6% | -17.5% | 23.9% | 13.1% | 25.9% | 18.5% |
| CC(=O)N(C)C(=O)Oc1cccc2ccccc12 | -8.35% | 17.4% | -10.8% | -34.2% | -27.1% | -0.55% |
| Cc1c[nH]c2c1C13CC1CN(C(=O)c1cc4cc(NC(=O)c5cc6ccccc6o5)ccc4[nH]1)C3=CC2=O (stereo unspecified) | 84.9% (active) | 91.4% (active) | 90.3% (active) | 88.2% (active) | 90.2% (active) | 89% (active) |
| O=[N+]([O-])c1cccc2cccnc12 | -11.4% | -13.8% | 6.75% | 4.2% | 0.4% | -1.75% |
| C[C@H](CCC1SC1(C)C)C1CCC2(C)C3=C(CC[C@]12C)[C@@]1(C)CC[C@H](O)C(C)(C)C1CC3 (stereo partly specified) | 9.85% | -11.2% | -11.2% | -48.8% | -5.2% | 1.9% |
| OCC1CCCN2CCCCC12 (stereo unspecified) | 1.2% | 0.35% | -4.2% | -39.1% | -20.4% | 7.35% |
| COC1C(OC(=O)c2ccc(C)[nH]2)C(O)C(Oc2ccc3c(O)c(NC(=O)c4ccc(O)c(CC=C(C)C)c4)c(=O)oc3c2Cl)OC1(C)C (stereo unspecified) | 44.2% | 25.9% | 23.8% | 50.6% | 35.9% | 33% |
| N#CC1(c2ccccc2)CCN(C2(c3ccccc3)CCCCC2)CC1 | -23.4% | -30.2% | -5.7% | 4.25% | -3.55% | -30.1% |
| Nc1nn[nH]n1 (tested in a mixture with another compound) | -4.65% | 1.45% | -3.7% | -27.1% | 0.05% | -3.05% |
| O=P(O)(NCCCl)NCCCl | -24.4% | -17.9% | -22.7% | -5.6% | -41.1% | -39.5% |
| O=C(O)C(O)(c1ccccc1)c1ccsc1 (stereo unspecified) | 4.45% | 2.15% | -8.6% | -28.9% | 1.95% | 8.8% |
| CCCCCCCNC(c1ccccc1)C(O)c1ccccc1 (stereo unspecified) | 8.4% | 10.4% | 12.1% | -40.2% | 1.55% | -3.05% |
| CC(=O)OCC1OC(S[As](C)C)C(OC(C)=O)C(OC(C)=O)C1OC(C)=O (stereo unspecified) | -2.85% | 13.8% | -8.3% | 10.9% | 6.4% | 36.8% |
| O=C(O)C(F)(F)C(F)(Cl)C(F)(F)C(F)(Cl)C(F)(F)Cl (stereo unspecified) (tested in a mixture with another compound) | -7.65% | -12.8% | -12.7% | -28.2% | 1.1% | -6.2% |
| O=NNc1cccnc1 | -1.05% | -17.1% | -2.35% | 4.45% | -4.8% | -38% |
| [N-]=[N+]=C1C(=O)NN=C1c1ccccc1 | -9.6% | -21.9% | -25.4% | 0.5% | -17.2% | 12.8% |
| C1CCN2CC3CONC3C2C1 (stereo unspecified) | -11.3% | -7.5% | 2.05% | 13.7% | -6.2% | -3.05% |
| Nc1nc(-c2ccccc2)c[se]1 | 63.6% | 32.3% | 30.6% | 16.6% | -7.65% | 31.4% |
| CCOP(=S)(NCCCOC)OCC | 0.25% | 5.8% | 12.3% | -32.4% | 22.6% | 2.4% |
| C=C(C)CNC1=C(C)C(=O)C2=C(C1=O)[C@H](COC(N)=O)[C@]1(OC)[C@@H]3N[C@@H]3CN21 | 5.15% | -9.35% | 13.3% | 23.9% | 19.4% | 74.7% (active) |

| Compound | growth inhibition [1] | growth inhibition [2] | growth inhibition [3] | growth inhibition [4] | growth inhibition [5] | growth inhibition [6] |
| --- | --- | --- | --- | --- | --- | --- |
| CC(=O)C(=[N+]=[N-])C(=O)N(C)CCC#N | -7.3% | 6.25% | 11.2% | 13.7% | 7.25% | 20.9% |
| CCOC(=O)/C(C#N)=C(/SC)N1CC1 | 1.9% | 12% | 1.4% | -7.2% | 6.8% | -2% |
| c1cc[c]([Hg][S]c2nc3ccccc3s2)cc1 | -22.4% | -7.1% | -6.05% | -37.3% | -5.15% | -5.1% |
| CSP(=S)(SC)SC(C)C | 19% | 1.65% | 24.1% | 27.2% | 6.5% | -4.45% |
| [C-]#[O+].[C-]#[O+].[C-]#[O+].[Cr].c1ccc([PH+](CC[As](c2ccccc2)c2ccccc2)CC[As](c2ccccc2)c2ccccc2)cc1 | 5.45% | -7.65% | 27.7% | 2.6% | 11.1% | 38.9% |
| CCC1(CCC(C)C)C(=O)NC(=NCCCC(N)C(=O)O)NC1=O (stereo unspecified) | 11.1% | -0.35% | 7.6% | 30.3% | 3.25% | 13.1% |
| c1cc2n[se]nc2cc1-c1ccc2n[se]nc2c1 | 26.7% | -11.8% | -7.85% | -40.2% | -9.55% | -17.4% |
| CC(=N\O)/C(C)=N/O.CC(=N\O)/C(C)=N/O.CC(=N\O)/C(C)=N/O.CC(=N\O)/C(C)=N/O.[Cu].[Cu] | -7.15% | 12.9% | -22.1% | -8.2% | -13.9% | -4.2% |
| CC(C)CNC12CN3CN(CN(C3)C1)C2 | -9.25% | -11.2% | -6% | -27.9% | -4.85% | -23.7% |
| CC(=O)OC1CC2(C)C(=CC1C1SCCS1)CCC1C2CCC2(C)C(OC(C)=O)CCC12 (stereo unspecified) | -7.6% | 3.2% | -31.5% | 14.7% | -49.5% | 11.3% |
| CC(=O)Nc1ccc2c(c1)C(=O)c1cc(NC(C)=O)ccc1-2 | 24.4% | -10.1% | -13.6% | 1.55% | -2.75% | -7.5% |
| COc1ccc(NC(=O)COc2cccc(Cl)c2)cc1S(=O)(=O)F | 3.95% | 32.1% | 14.4% | -2.65% | 30.1% | 1.15% |
| c1cc[c]([Ge]([c]2ccccc2)[c]2ccccc2)cc1 | 23.1% | -3.8% | 3.05% | 20.3% | -5.15% | 14.4% |
| O=C1NC(=O)C(=C/C=C/c2ccccc2)C(=O)N1 | 34.2% | -3.5% | 18.6% | 16.4% | 10.5% | -2.25% |
| O=c1[nH]cc([N+](=O)[O-])cc1[N+](=O)[O-] | 1.5% | -16.6% | -2.25% | 22.7% | -15.6% | 0.5% |
| CC1CN1C(=O)NCCCCCCNC(=O)N1CC1C (stereo unspecified) | -17.7% | -0.2% | -2.95% | -38.7% | -5.55% | -28.6% |
| N=C(N)n1cc(/C=N/N=C(N)N)cn1 | -4.4% | -4.35% | -0.15% | 0.1% | -8.3% | 5.8% |
| CN(C)P(=O)(CC(O)c1ccccc1)N(C)C (stereo unspecified) | 18.6% | -2.05% | -14.5% | -8.05% | 8.5% | 10.9% |
| COCC(C)OC(=O)Cc1ccccc1 (stereo unspecified) | -10.9% | -8.2% | -8.6% | -85.6% | -49.1% | -31.1% |
| O=C(COc1ccc(Cl)c(Cl)c1)Nc1ccc[n+](CC(=O)Nc2ccc(S(=O)(=O)F)cc2)c1 | 32.4% | 41.4% | 32.5% | 96.7% (active) | 45% | 22.1% |
